Screens: PubChem BioAssay, National Center for Advancing Translational Sciences (NCATS)
Many of the other results were omitted from the sample, so hits are more common in it than they were.
Pf Dd2 inh: Plasmodium falciparum Dd2 growth inhibition. Potency, µM (top dose mostly 28.9 µM), actives largely listed as inhibitors. hit rate 4.3% among 120,000. P. falciparum Dd2 growth, SYBR Green, 72 h. AID 1347417; active means well fitted inhibition curve with a large enough effect; further: nearly all actives have a fitted effect of over 65% in size
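Readout: SYBR Green fluorescence, 485 nm excitation, 535 nm emission, after ~16 h lysis at 37C. Before that, Dd2-infected red cells (2.5% hematocrit) grew 72 h with compound, 29 uM top final concentration.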
Each line names hits and unclear results; the compound was inactive in the other large screens.

CCOCCOC1CCN(C(=O)Nc2cccc(C)c2)CC1	none
O=C(NCc1ccncc1)C1CNCC12CCOCC2 (configuration not stated)	none
O=C(NCc1ccccc1)NC1CCN(C(=O)N2CC3CC(C2)[C@H]2CCCC(=O)N2C3)CC1 (some centres not stated)	none
CNCC(=O)N1CCc2ncnc(N3CCSCC3)c2CC1	none
Cc1ccc2c(n1)N(C)[C@H](CO)CCN(Cc1ccccc1Cl)C2	none
Cc1ccc(-n2ncc(C(=O)N3CCc4ccccc4C3)c2C2CCN(C(=O)OC(C)(C)C)CC2)cc1C	none
CCn1cc(C(=O)NCCc2ccccc2)c(=O)c2cc(S(=O)(=O)N(C)C3CCCCC3)ccc21	none
Cc1ccc(C(=O)N2CCCC3(CC(c4cccc(C(F)(F)F)c4)=NO3)C2)cc1 (configuration not stated)	none
COC1CN(C2CCN(C(=O)CC(C)C)CC2)C12CCOCC2 (configuration not stated)	none
CCNC(=O)Nc1ccc2c(c1)CN(Cc1ccccc1OC)C(=O)C(C)O2 (configuration not stated)	none
Cc1ccc(CNC(=O)c2ccc3c(c2)N(C)C2CCCCCN2C3=O)cc1C (configuration not stated)	none
O=C(CCC1CCCN(C(=O)Cc2c[nH]c(=O)[nH]c2=O)C1)Nc1ccccc1F (configuration not stated)	none
COC(=O)c1c(-c2ccc(Cl)cc2)noc1N1CCN(c2ccccc2F)CC1	none
O=C(NC[C@H]1O[C@H](Cc2cc(COc3ccccc3)on2)CC[C@@H]1O)c1ccc2c(c1)OCO2	none
COc1ccc(-n2nc3c(N4CCCC(C(=O)NCCc5ccccc5C)C4)nnc(C)c3c2C)cc1 (configuration not stated)	Pf Dd2 inh 8.9µM
Cn1c([C@H]2CCN(Cc3cccc(C#N)c3)C2)nc2ccccc21	Pf Dd2 inh 10µM
COc1ccccc1-c1nnc2n1C(C(=O)NCc1ccc(F)cc1)CC2 (configuration not stated)	Pf Dd2 inh 4µM
COc1cc(NC(=O)Cn2c(=O)n(CC3CCC(C(=O)NCCc4ccccc4)CC3)c(=O)c3ccccc32)cc(OC)c1 (configuration not stated)	Pf Dd2 inh 0.89µM
COc1ccc(CN2CCN(c3nc4ccccc4o3)CC2CCO)c(F)c1 (configuration not stated)	none
CNS(=O)(=O)c1cccc(C(=O)N2CCCC2c2ccco2)c1 (configuration not stated)	none
CC1(c2noc(C3CC3)n2)CCN(C(=O)CCc2nc3ccc(Cl)cc3[nH]2)CC1	none
CCCCn1cc(S(=O)(=O)c2ccc(C)c(C)c2)c(=O)c2cc(F)c(N(CC)CC)cc21	Pf Dd2 inh 13µM
CC(C)(C)c1ccnc(N[C@H]2CO[C@H]3[C@@H]2OC[C@@H]3NC(=O)c2ccco2)n1	none
Cc1ccccc1NCc1nc2ccccc2n1CCOc1ccccc1	none
O=C1CO[C@H]2CCN(CCCc3ccccc3)CC[C@@H]2N1c1ccccc1	none
CCOc1ccc(S(=O)(=O)Nc2nc3ccccc3nc2Nc2ccc(OC)cc2)cc1	none
COc1cccc(CN2C(=O)OC3(CCN(C(=O)Cc4cccc(F)c4)CC3)C2(C)c2cccnc2)c1 (configuration not stated)	none
Cc1ccc2c(c1)-c1cc(C)nn1C(c1cc(Br)ccc1O)N2 (configuration not stated)	Pf Dd2 inh 12.6µM
CCOc1ccccc1N(C)C(=O)C1CCCN(c2ncnc3c2nc2n3CCCCC2)C1 (configuration not stated)	none
COCCOc1ccc(C(=O)N[C@@H]2CN(C(=O)Nc3cccc(OC)c3)CCC[C@H]2O)cc1	none
Cc1nc(C)c(C(=O)N2[C@@H]3CC[C@H]2CC(NC(=O)c2ccncc2)C3)s1 (some centres not stated)	none
COCCN1CCC(N2CCN(S(=O)(=O)Cc3ccc(F)cc3Cl)CC2)C1=O (configuration not stated)	none
COc1cccc(C(=O)N2CCC(C3CCN(S(C)(=O)=O)CC3)C2)c1 (configuration not stated)	none
O=C([C@@H]1C[C@H](F)CN1S(=O)(=O)Cc1ccccc1)N1CCCCC1	none
CCc1ccc(NC(=O)[C@H](CSCc2ccccc2)N2Cc3ccccc3C2=O)cc1	none
CC(=O)C1=C(c2ccc(Cl)c(Cl)c2)N(C(C)=O)n2cnnc2S1	Pf Dd2 inh 1.12µM
O=C(NCc1nnc2n1C(C(=O)NCc1ccc(F)cc1)CC2)c1ccc(Cl)cc1Cl (configuration not stated)	none
CCOc1ccc(CNC(=O)Cn2nc(N3CCN(c4ccccc4)CC3)ccc2=O)cc1	none
CC(O)c1cc2n(n1)CCN(C1CCN(C(=O)c3cnccn3)CC1)C2 (configuration not stated)	none
CC(C)(C)C(=O)N1CCC(c2nnc(Cn3cncn3)n2C2CC2)CC1	none
N#Cc1ccc(C(=O)N2CCC3(CC2)CC(CO)N(C(=O)c2ccccc2)C3)cc1 (configuration not stated)	none
COC(=O)c1ccc(Cn2c(SCC(=O)NCc3ccccc3)nc3ccccc32)cc1	none
CN(CCC(O)c1ccccc1)C(=O)c1ccc2oc(-c3cccc(F)c3)nc2c1 (configuration not stated)	none
O=C(COc1cccc(F)c1)c1ccc2c(c1)N(CC(=O)N1CCOCC1)C(=O)CO2	none
COc1ccc(-c2nn3c(=O)cc(CN4CCN(C(=O)/C=C/c5ccccc5)CC4)nc3s2)cc1	none
CN(C)C(=O)c1ccc(-c2cc(NC3CCCC3)nc3[nH]ccc23)o1	Pf Dd2 inh 8.9µM
CCc1cccc(NC(=O)c2ccc3c(c2)N(CC)C2CCCCN2C3=O)c1 (configuration not stated)	Pf Dd2 inh 4.47µM
C=CCN1CC(C(=O)N2CCN(Cc3ccccc3C#N)CC2)CC1=O (configuration not stated)	none
CC(C)(C)OC(=O)N1CC(NCc2ccc(C(F)(F)F)cc2)C1	none
O=C1CCCN1CCC1CCN(Cc2cccc(OCC(O)CN3CCOCC3)c2)CC1 (configuration not stated)	none
